Results taken from PubChem BioAssay (Tox21).
Records with an inconclusive call do not appear. A call without a number means that no potency is given here. Active and inactive are the calls of the source. Unless noted, calls follow the shape of the dose curve; as a rule, active = well fitted curve in the direction sought with a large enough effect in the repeat runs; inconclusive = weak or mixed curves; inactive = no such curve, though single readings can be large; an effect the other way counts as inactive or inconclusive.

How the values were obtained:
[1] = target: Peroxisome proliferator-activated receptor gamma (Homo sapiens) (UniProt P37231); assay: qHTS assay to identify small molecule antagonists of the peroxisome proliferator-activated receptor gamma (PPARg) signaling pathway (AID 743191; calls by dose curve; also: series mostly up to about 63 µM; nearly all actives have a fitted effect of over 30% in size)
Sequence of Peroxisome proliferator-activated receptor gamma (Homo sapiens) (P37231 whole entry, looked up): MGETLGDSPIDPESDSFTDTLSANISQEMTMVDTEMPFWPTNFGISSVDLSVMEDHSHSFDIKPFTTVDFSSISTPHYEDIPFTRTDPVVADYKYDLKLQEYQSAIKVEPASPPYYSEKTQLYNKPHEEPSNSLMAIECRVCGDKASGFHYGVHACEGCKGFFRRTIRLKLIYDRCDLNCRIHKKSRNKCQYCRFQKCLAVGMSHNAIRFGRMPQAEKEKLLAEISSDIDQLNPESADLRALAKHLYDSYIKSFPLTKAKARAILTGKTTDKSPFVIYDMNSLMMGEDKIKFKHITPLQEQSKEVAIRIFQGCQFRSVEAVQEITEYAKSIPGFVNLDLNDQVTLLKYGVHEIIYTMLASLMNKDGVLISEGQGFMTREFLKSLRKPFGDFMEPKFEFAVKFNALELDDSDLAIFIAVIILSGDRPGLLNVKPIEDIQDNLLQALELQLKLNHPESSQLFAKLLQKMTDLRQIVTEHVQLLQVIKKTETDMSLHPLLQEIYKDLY
How it was run: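 Beta-lactamase reporter under UAS control in HEK293H PPARg-bla cells; compound treatment 17 h at 37C. Read-out: fluorescence intensity after 1 h room-temperature incubation with LiveBLAzer B/G FRET substrate.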

[2] = qHTS assay to identify small molecule antagonists of the peroxisome proliferator-activated receptor gamma (PPARg) signaling pathway - cell viability counter screen (AID 743194); also: nearly all actives have a fitted effect of over 55% in size
How it was run: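 Viability was measured as CellTiter-Glo luminescence in GeneBLAzer PPARg UAS-bla HEK293H cells. These cells had been exposed 17 h at 37 C to compounds together with rosiglitazone at 50 nM final, with the beta-lactamase readout taken in the same wells.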

[3] = qHTS assay for small molecule agonists of the antioxidant response element (ARE) signaling pathway (AID 743202; active = well fitted activation curve with a large enough effect in the signal ratio in the repeat runs, not every such curve was filed as active; the % refers to the signal ratio)
How it was run: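 After 16 hours of compound treatment at 37 C, HepG2 cells with a stably integrated ARE-driven beta-lactamase reporter were loaded 2 hours at room temperature with LiveBLAzer B/G FRET substrate and fluorescence intensity measured.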

[4] = qHTS assay for small molecule agonists of the antioxidant response element (ARE) signaling pathway - cell viability counter screen (AID 743203; calls by dose curve; also: nearly all actives have a fitted effect of over 55% in size)
How it was run: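 Cytotoxicity was tested in parallel with the ARE reporter screen. ARE-bla HepG2 cells were exposed to compounds for 16 hrs, and viability was taken from CellTiter-Glo luminescence.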

[5] = qHTS assay for small molecule activators of the heat shock response signaling pathway - cell viability counter screen (AID 743209); also: nearly all actives have a fitted effect of over 50% in size
How it was run: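 Cytotoxicity counter screen run in parallel with the HSE beta-lactamase reporter, using the same wells. HeLa HSE-bla cells received compound for 5 h at 37 C; ATP-based CellTiter-Glo luminescence was measured after 30 min at room temperature.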

[6] = qHTS assay for small molecule activators of the heat shock response signaling pathway (AID 743210; active = well fitted activation curve with a large enough effect in the signal ratio in the repeat runs, with a control signal flat, not every such curve was filed as active; the % refers to the signal ratio; also: series mostly up to about 63 µM)
How it was run: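 Compound exposure lasted 5 h at 37 C in HeLa cells carrying a heat-shock-element-driven beta-lactamase reporter. Read-out: fluorescence intensity after 2.5 h room-temperature loading with LiveBLAzer B/G FRET substrate.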

[7] = target: Estrogen receptor (Homo sapiens) (UniProt P03372); assay: qHTS assay to identify small molecule antagonists of the estrogen receptor alpha (ER-alpha) signaling pathway (AID 743069; active = well fitted curve in the direction sought with a large enough effect in the signal ratio in the repeat runs, not every such curve was filed as active; the % refers to the signal ratio)
Sequence of Estrogen receptor (Homo sapiens) (P03372 whole entry, looked up): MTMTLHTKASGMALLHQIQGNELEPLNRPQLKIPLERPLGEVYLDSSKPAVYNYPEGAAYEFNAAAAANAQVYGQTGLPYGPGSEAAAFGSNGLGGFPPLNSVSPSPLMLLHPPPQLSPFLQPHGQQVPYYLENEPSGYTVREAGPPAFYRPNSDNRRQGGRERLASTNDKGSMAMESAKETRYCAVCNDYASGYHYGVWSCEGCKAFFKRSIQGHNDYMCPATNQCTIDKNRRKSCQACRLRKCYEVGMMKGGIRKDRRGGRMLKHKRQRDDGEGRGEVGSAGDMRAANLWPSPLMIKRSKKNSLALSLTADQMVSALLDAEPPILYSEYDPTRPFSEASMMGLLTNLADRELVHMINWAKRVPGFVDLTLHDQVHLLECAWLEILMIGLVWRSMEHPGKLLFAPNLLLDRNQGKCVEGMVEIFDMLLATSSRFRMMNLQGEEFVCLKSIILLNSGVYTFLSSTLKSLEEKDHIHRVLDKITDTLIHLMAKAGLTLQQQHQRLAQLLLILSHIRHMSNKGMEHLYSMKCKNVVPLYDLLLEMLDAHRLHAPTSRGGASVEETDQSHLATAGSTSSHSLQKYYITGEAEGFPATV
How it was run: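 Antagonist mode: compounds in DMSO were co-added with 17beta-estradiol to ER-alpha-bla HEK293 cells (2% charcoal-stripped serum) and left 18 h at 37C. Reporter inhibition was measured as FRET fluorescence after 2 h LiveBLAzer substrate at room temperature.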

[8] = target: Estrogen receptor (Homo sapiens) (UniProt P03372); assay: qHTS assay to identify small molecule agonists of the estrogen receptor alpha (ER-alpha) signaling pathway (AID 743075; calls by dose curve;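 also: HEK293 GripTite cells with ER-alpha and UAS-driven beta-lactamase reporter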; also: potency is read from the fitted curve at half-maximal effect)
[9] = target: Estrogen receptor (Homo sapiens) (UniProt P03372); assay: qHTS assay to identify small molecule agonists of the estrogen receptor alpha (ER-alpha) signaling pathway using the BG1 cell line (AID 743079); also: nearly all actives have a fitted effect of over 20% in size; also: potency is read from the fitted curve at half-maximal effect
[10] = qHTS assay to identify small molecule antagonists of the estrogen receptor alpha (ER-alpha) signaling pathway using the BG1 cell line (AID 743080; calls by dose curve;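 also: BG1 cells stimulated with 17beta-estradiol alongside compound; series mostly up to about 70 µM; nearly all actives have a fitted effect of over 25% in size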)
How it was run: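 Quantitative HTS on the Tox21 10K library: BG1 cells with endogenous ER-alpha and ERE-luciferase reporter, 17beta-estradiol stimulation, 21.5 h compound exposure, luminescence endpoint with parallel fluorescence cytotoxicity counter-read.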

[11] = qHTS assay to identify small molecule antagonists of the estrogen receptor alpha (ER-alpha) signaling pathway using the BG1 cell line - cell viability counter screen (AID 743081);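 also: compound given together with 17beta-estradiol as the ER stimulus; series mostly up to about 70 µM; nearly all actives have a fitted effect of over 45% in size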
Aromatase (Homo sapiens) = Aromatase (Homo sapiens) (UniProt P11511); assay: qHTS assay to identify aromatase inhibitors (AID 743083); also: series mostly up to about 70 µM; nearly all actives have a fitted effect of over 55% in size
Sequence of Aromatase (Homo sapiens) (P11511 whole entry, looked up): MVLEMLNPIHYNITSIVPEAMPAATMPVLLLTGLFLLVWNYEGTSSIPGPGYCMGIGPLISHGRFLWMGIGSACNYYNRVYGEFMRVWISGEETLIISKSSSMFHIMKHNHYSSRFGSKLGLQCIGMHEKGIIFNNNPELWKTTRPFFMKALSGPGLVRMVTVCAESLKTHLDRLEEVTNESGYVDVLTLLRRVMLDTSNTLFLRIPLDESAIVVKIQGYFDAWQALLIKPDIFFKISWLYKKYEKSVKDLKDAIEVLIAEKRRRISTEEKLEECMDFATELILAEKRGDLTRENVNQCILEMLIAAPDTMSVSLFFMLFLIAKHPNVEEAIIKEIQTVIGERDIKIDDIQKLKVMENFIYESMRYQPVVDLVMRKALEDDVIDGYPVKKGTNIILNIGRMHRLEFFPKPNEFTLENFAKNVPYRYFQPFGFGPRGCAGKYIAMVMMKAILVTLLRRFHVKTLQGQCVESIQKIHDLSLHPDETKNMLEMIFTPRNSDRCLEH

[12] = qHTS assay to identify aromatase inhibitors - cell viability counter screen (AID 743084);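 also: cells stimulated with testosterone during compound exposure; nearly all actives have a fitted effect of over 55% in size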
[13] = target: Aryl hydrocarbon receptor (Homo sapiens) (UniProt P35869); assay: qHTS assay to identify small molecule that activate the aryl hydrocarbon receptor (AhR) signaling pathway (AID 743085); also: nearly all actives have a fitted effect of over 15% in size; also: potency is read from the fitted curve at half-maximal effect;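 as to activation: HG2L7.5c1 human HepG2 liver cells with stably integrated DRE-driven firefly reporter; series mostly up to about 70 µM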
Sequence of Aryl hydrocarbon receptor (Homo sapiens) (P35869 whole entry, looked up): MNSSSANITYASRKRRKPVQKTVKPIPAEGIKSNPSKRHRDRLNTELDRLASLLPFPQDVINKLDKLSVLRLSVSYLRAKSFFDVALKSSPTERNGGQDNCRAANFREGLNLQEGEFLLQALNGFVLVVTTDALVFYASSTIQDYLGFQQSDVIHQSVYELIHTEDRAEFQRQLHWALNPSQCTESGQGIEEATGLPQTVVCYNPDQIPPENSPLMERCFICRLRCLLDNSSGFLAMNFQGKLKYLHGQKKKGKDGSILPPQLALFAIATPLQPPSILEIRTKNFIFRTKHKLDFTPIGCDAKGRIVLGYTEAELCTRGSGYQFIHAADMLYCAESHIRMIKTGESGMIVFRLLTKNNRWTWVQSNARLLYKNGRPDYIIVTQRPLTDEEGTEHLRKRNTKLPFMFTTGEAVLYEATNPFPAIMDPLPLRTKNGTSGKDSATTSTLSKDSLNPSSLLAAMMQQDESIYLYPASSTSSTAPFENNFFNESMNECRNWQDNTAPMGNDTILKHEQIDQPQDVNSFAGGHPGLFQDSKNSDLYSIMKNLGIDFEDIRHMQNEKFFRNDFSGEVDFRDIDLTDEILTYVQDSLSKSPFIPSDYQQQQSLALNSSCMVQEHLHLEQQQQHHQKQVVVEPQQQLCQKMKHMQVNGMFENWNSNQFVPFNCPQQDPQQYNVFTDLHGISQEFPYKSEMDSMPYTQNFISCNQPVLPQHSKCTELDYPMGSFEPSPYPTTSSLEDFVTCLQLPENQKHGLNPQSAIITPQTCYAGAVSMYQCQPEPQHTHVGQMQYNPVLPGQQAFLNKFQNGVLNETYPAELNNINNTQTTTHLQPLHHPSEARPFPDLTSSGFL
How it was run: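 Compounds were tested in HepG2 hepatocellular carcinoma cells harbouring a stably integrated luciferase gene under control of 20 DREs. Increased reporter signal after 24 h treatment at 37C was taken as AhR activation.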

[14] = qHTS assay to identify small molecule that activate the aryl hydrocarbon receptor (AhR) signaling pathway - cell viability counter screen (AID 743086);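 also: HepG2 liver cells carrying the AhR DRE luciferase reporter; series mostly up to about 70 µM; nearly all actives have a fitted effect of over 45% in size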
How it was run: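 Cytotoxicity counter screen: CellTiter-Fluor signal (30 min, 37 C) in 4000 HepG2 cells/well carrying the DRE-luciferase reporter, following 24 h compound exposure at 37 C.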

[15] = qHTS assay to identify small molecule antagonists of the estrogen receptor alpha (ER-alpha) signaling pathway - cell viability counter screen (AID 743074; calls by dose curve;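 also: HEK293 cells carrying ER-alpha-UAS-bla reporter stimulated with 17beta-estradiol; nearly all actives have a fitted effect of over 45% in size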)
[16] = qHTS assay to identify small molecule antagonists of the thyroid receptor (TR) signaling pathway (AID 743065); also: nearly all actives have a fitted effect of over 55% in size; also: potency is read from the fitted curve at half-maximal effect
How it was run: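 Antagonism measured as loss of luciferase signal in GH3 cells stably carrying a TRE-luciferase reporter, co-treated with compound and T3 (1 nM final) for 23.5 h at 37 C. Viability was read in the same well by CellTiter-Fluor.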

[17] = test system: thyroid hormone receptor (rat, GH3 cells); assay: qHTS assay to identify small molecule agonists of the thyroid receptor (TR) signaling pathway (AID 743066; calls by dose curve)
[18] = target: Peroxisome proliferator-activated receptor gamma (Homo sapiens) (UniProt P37231); assay: qHTS assay to identify small molecule agonists of the peroxisome proliferator-activated receptor gamma (PPARg) signaling pathway (AID 743094; active = well fitted activation curve with a large enough effect in the signal ratio in the repeat runs, not every such curve was filed as active; the % refers to the signal ratio)
How it was run: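 Cells from the PPARg UAS-bla HEK293H line are plated and incubated 5 h at 37C. Compounds in DMSO are pinned in and left 17 h at 37C. LiveBLAzer B/G substrate is then added for 1 h at room temperature before fluorescence is measured.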

Structure (SMILES)	Potency [1]	outcome [2]	Potency [3]	outcome [4]	outcome [5]	outcome [6]	Potency [7]	Potency [8]	Potency [9]	Potency [10]	outcome [11]	outcome (Aromatase (Homo sapiens))	Potency [12]	Potency [13]	Potency [14]	Potency [15]	Potency [16]	outcome [17]	Potency [18]
CCOC(=O)C(=O)CCCCCCl	inactive	inactive	inactive	inactive	inactive	inactive													
CC1=NS(=O)(=O)c2cc(Cl)ccc2N1		inactive	inactive	inactive	inactive	inactive	inactive	inactive	inactive	inactive	inactive	inactive	inactive	inactive	inactive				
O=C(O)CCCC[P+](c1ccccc1)(c1ccccc1)c1ccccc1	inactive	inactive	inactive	inactive	inactive	inactive													
Cc1ccnc(NS(=O)(=O)c2ccc(N)cc2)n1	inactive	inactive	inactive	inactive	inactive	inactive	inactive	inactive	inactive	inactive	inactive	inactive	inactive		inactive	inactive			
CN1CCC(=C2c3ccccc3CCc3cccnc32)CC1	inactive	inactive	inactive	inactive	inactive	inactive	inactive	inactive	inactive		inactive	inactive	inactive	inactive	inactive	inactive	23.7 µM (active)	inactive	
O=C(O)CCSCCC(=O)O	inactive	inactive	inactive	inactive	inactive	inactive		inactive	inactive		inactive	inactive	inactive		inactive	inactive	inactive	inactive	
CN(C)C(=O)Oc1ccc[n+](C)c1	inactive	inactive	inactive	inactive	inactive	inactive	inactive	inactive	26.6 µM (active)	inactive	inactive	inactive	inactive	inactive	inactive	inactive			inactive
Cc1ccc(-c2ccccc2C#N)cc1	inactive	inactive	inactive	inactive	inactive	inactive													
Cc1nc(C2CCCCC2)c(-c2ccc(S(N)(=O)=O)c(F)c2)o1		inactive		inactive	inactive	inactive													
COC(=O)Nc1ccc(Cl)c(Cl)c1	inactive	inactive	inactive	inactive	inactive	inactive					inactive	inactive	inactive	60.8 µM (active)		inactive	60.8 µM (active)	inactive	inactive
CC1OC1C1CCC2(C)OC2C1 (stereo not given)	inactive		inactive	inactive	inactive	inactive	inactive	inactive	inactive		inactive	inactive	inactive	inactive	inactive	inactive	inactive	inactive	inactive
CN(C)CCCCCCN(C)C		inactive	inactive	inactive	inactive	inactive													
CC1=NN(c2cc(S(=O)(=O)O)ccc2Cl)C(=O)C1N=Nc1ccccc1 (stereo not given)	inactive	inactive	inactive	inactive	inactive		inactive	inactive	inactive	inactive		inactive				inactive	inactive	inactive	inactive
O=[N+]([O-])c1cncn1CCN1CCOCC1	inactive	inactive	inactive	inactive	inactive	inactive													
NC(=O)NC1N=C([O][Al])NC1=O (stereo not given)	inactive	inactive		inactive															
NCCCC[C@H](N[C@@H](CCc1ccccc1)C(=O)O)C(=O)N1CCC[C@H]1C(=O)O	inactive	inactive	inactive	inactive	inactive						inactive	inactive	inactive	inactive		inactive			inactive
CC(C)COC(=O)c1ccc(N)cc1	inactive	inactive	inactive	inactive	inactive	inactive	inactive	26.8 µM [activator] (active)	26.6 µM (active)		inactive	inactive	inactive		inactive	inactive			inactive
